CHT PAM: allosteric activators of human choline transporter CHT; B-score at 10 µM; 310,000 tested, 0.49% active; CHT-expressing cells, membrane potential dye, choline EC20; stronger effect = higher value; LV-AA mutant CHT in HEK293 cells; AID 488977;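 active = initial fluorescence not abnormally high and integrated response B-score, plate-corrected, over 3 SD above library mean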
HIF act: HIF pathway transcriptional activation. U2OS HRE-luciferase reporter, luminescence; normalized: DMSO 0%, desferrioxamine 100%. activation, % at 7.5 µM (by protocol). 300,000 tested, 0.32% active. AID 1910;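 active = mean activation of at least 10% of the iron chelator positive control signal, with at least half of replicates also reaching 10%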
AI-2 QS mod: modulators of Vibrio harveyi AI-2 quorum sensing system; activity change, % at 7.5 µM; 300,000 tested, 0.4% active; Vibrio harveyi JMH597 AI-2 luminescence/OD600 ratio, 9 h; stronger effect = lower value; strain lacks LuxN and CqsS sensors; 0 = neutral-control median; in the data active = activity change below about -75%, passing the limit was not always enough;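 also: luminescence divided by OD600 gain over 9 h not by final OD600 alone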
CHT block: inhibits the human high affinity choline transporter. CHT-expressing cells, membrane potential dye, choline response; stronger effect = lower value. Q9GZV3. AID 488975. B-score at 10 µM. 310,000 tested, 0.86% active;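 active = B-score over 3 SD under the library average, and starting fluorescence ratio not unusually high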;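 also: choline stimulus applied at its EC90 after an EC20 pre-addition; B-score computed on integrated fluorescence ratio after choline addition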
VLA-4 inh: inhibition in a human VLA-4 binding assay; P13612; VLA-4 expressing cells, ligand binding flow cytometry; inhibition, % (about 7 µM as worked out from the volumes in the protocol); 330,000 tested, 0.2% active; in the data active = inhibition above about 50%
Platelet DG rel: platelet dense granule release activity; human platelet-rich plasma, SFLLRN dense granule ATP release, luminescence; 300,000 tested, 0.22% active; inhibition, %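 (compounds screened at 7.5 µM in platelet-rich plasma)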;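 active = mean replicate score, as percent of positive control, at or above 50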
CHT activ conf: confirmation of human choline transporter (CHT) activators; shares compounds with CHT PAM; CHT-expressing cells, membrane potential dye fluorescence (FDSS); % of choline EC20–EC90 response window; HEK293 expressing CHT LV-AA mutant; choline added at its EC20; activation, % at 10 µM; 2,500 tested, 91% active; AID 504833;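 active = primary screen active, with duplicate mean activation above negative control mean plus 3 SD, cut at about 11% in these data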
HEK293 MP dye: activity in parental HEK293 cells lacking CHT | shares compounds with CHT PAM | membrane potential dye fluorescence (FDSS); measured after EC20 choline addition | ratio readout change at 10 µM, hits read low | 2,500 tested, 62% active;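 active = duplicate-averaged ratio beyond 3 SD from buffer wells, up or down, though filed actives are nearly all decreases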
Numbers stand for hits; . = inactive; / = not tested or not shown. Compounds with a hit are over-represented: about 2.2% of the library has one in this group of screens.

SMILES | CHT PAM | HIF act | AI-2 QS mod | CHT block | VLA-4 inh | Platelet DG rel | CHT activ conf | HEK293 MP dye
NCCSC1CC(=O)N(c2ccc(F)cc2)C1=O (stereo not drawn) | . | . | . | . | . | . | / | /
Cc1ccc(C(=O)c2cc([N+](=O)[O-])ccc2N2CCCCC2)cc1 | . | . | . | . | . | . | 31 | .
CCOC(=O)c1cnc2ccc(OCC)cc2c1N1CCN(C)CC1 | 8.4 | . | . | . | . | . | 41 | -40
O=C(CNC1=NCCC1)c1ccc(Cl)cc1 | . | . | . | . | . | . | 30 | -25
O=C(CN1C(=O)NC(CCc2ccccc2)C1=O)N1CCCCCC1 (stereo not drawn) | / | / | / | / | . | / | / | /
O=C(Nc1ccncc1)Nc1ccccn1 | . | . | . | . | . | . | 50 | -45
O=C(O)CCC(=O)NNc1nc2ccccc2nc1-c1ccccc1 | . | . | . | . | . | . | / | /
Cc1cc(C)n2c(Nc3ccc4c(c3)OCCO4)c(-c3ccc(C)o3)nc2n1 | 9.7 | . | . | . | . | . | 83 | -50
Cc1cc(Nc2ccccc2O)c2ccccc2n1 | 6.66 | . | . | . | . | . | 39.1 | -37.4
COc1ccccc1OCC(O)Cn1c(=N)n(Cc2ccccc2)c2ccccc21 (stereo not drawn) | 9.6 | . | . | . | . | . | 28 | .
Cc1ccc2nc(N3CCN(C)CC3)c(C=O)c(=O)n2c1 | . | . | . | . | . | . | 74 | -51
Cc1cc(=O)n2c3ccccc3n(CC(O)CN3CCCCC3)c2c1C#N (stereo not drawn) | 7.3 | / | . | . | . | . | 27 | -44
CCN(CC)CCn1c(=N)n(CC(=O)c2ccc(Br)s2)c2ccccc21 | 6.4 | . | . | . | . | . | 21 | .
Oc1ccc(Br)cc1CNc1cccc2cccnc12 | . | . | . | . | . | . | / | /
O=C(CSc1ncnc2scc(-c3ccccc3)c12)N1CCN(c2ccccc2F)CC1 | . | . | . | . | . | . | 42.5 | .
C=CCn1c(C(C)(C)C)nc2ccccc21 | . | . | . | . | . | . | / | /
COc1ccc(C(=O)NCC2CCCCC2)cc1S(=O)(=O)N1CCOCC1 | / | / | / | / | . | / | / | /
N#Cc1ccc(CSc2nnc(-c3ccncc3)o2)cc1 | . | . | . | . | . | . | / | /
CN(C(=O)c1ccc2c(c1)CCN2S(C)(=O)=O)c1ccccc1 | . | . | . | . | . | . | / | /
O=C(N/N=C/c1ccc(O)cc1O)/C(=C/c1ccccc1)CCO | . | . | . | . | . | . | / | /
O=C(COC(=O)CC1CCCCC1)Nc1c(Cl)cccc1Cl | / | / | / | / | . | / | / | /
O=C(COc1ccc(Cl)cc1Cl)Nc1ccc(S(=O)(=O)NC2=NCCCCC2)cc1 | . | . | . | . | . | . | / | /
O=[N+]([O-])c1ccccc1CSc1nnc2ccccn12 | . | . | . | . | . | . | / | /
Cc1cc(C[n+]2cc(Br)ccc2N)c2ncccc2c1 | 8.5 | . | . | . | . | . | 49 | -44
Cc1ccc(CNC(=O)CN(c2cccc([N+](=O)[O-])c2)S(=O)(=O)c2ccccc2)cc1 | . | . | . | . | . | . | / | /
SMILES | CHT PAM | HIF act | AI-2 QS mod | CHT block | VLA-4 inh | Platelet DG rel | CHT activ conf | HEK293 MP dye
CCNS(=O)(=O)c1cc(-c2nnc(OC)c3ccccc23)ccc1C | 7.71 | . | . | . | . | . | . | .
O=C(Nc1nccs1)c1ccc(NC(=O)C2CC=CCC2C(=O)O)cc1 (stereo not drawn) | . | . | . | . | . | . | / | /
Cc1ccc2ccc[n+](Cc3ccccc3)c2c1 | 7.9 | . | . | . | . | . | 90 | -81
CN(C)CCn1c2c(c(SCC(=O)Nc3ccc4c(c3)OCCO4)nc1=O)CCCC2 | . | . | . | . | . | . | / | /
CC(=O)c1ccc(-n2cc(-c3ccc(C(C)(C)C)cc3)[n+]3c2SCCC3)cc1 | 7 | . | . | . | . | . | 25 | -45
COc1ccc(CNC(=S)N/N=C/c2ccncc2)cc1 | . | . | . | . | . | . | / | /
Cc1cc(C)c(C#N)c(SCc2cn3c(C)cccc3n2)n1 | . | . | . | . | . | . | 56 | -42
O=C(/C=C/c1cn(-c2ccccc2)nc1-c1cccnc1)c1ccco1 | . | . | . | . | . | . | / | /
CC(=O)COc1ccccc1OC(=O)c1ccco1 | . | . | . | . | . | . | . | .
CN(C)c1ccc(Nc2nc(N)c3ccccc3n2)cc1 | 7.4 | . | . | . | . | 80 | 49 | -75
COc1ccc2cc(CO)c3cc(OC)c(OC)cc3c2c1 | / | / | / | / | . | / | / | /
CC(C)(C)OC(=O)N[C@@H](Cc1ccccc1)c1nnc(SCC(=O)O)o1 | . | . | . | . | . | . | / | /
Cc1ccc(S(=O)(=O)N2CCOCC2)cc1NC(=O)CN1C(=O)NC(C)(c2ccc(Cl)cc2Cl)C1=O (stereo not drawn) | / | / | / | / | . | / | / | /
COc1ccc(-c2sc(Nc3ccccc3)n[n+]2-c2ccccc2)cc1Br | . | / | / | . | . | / | / | /
O=C(c1ccc(Cl)cc1)c1cc([N+](=O)[O-])ccc1N1CCOCC1 | . | . | . | . | . | . | 50 | .
Cc1oc2ccc(O)cc2c1C(=O)c1ccc(F)cc1 | . | . | . | . | . | . | / | /
CN(CC(=O)Nc1ccccc1Br)C(=O)c1ccc2c(=O)n3c(nc2c1)CCC3 | / | / | / | / | . | / | / | /
Cc1cc(N2CCN(Cc3cn(C)nc3-c3ccccc3F)CC2)cc(C)n1 | . | . | . | . | . | . | 76.9 | -74.1
CCOC(=O)C1CCN(c2nc(C)nc3c2oc2ccccc23)CC1 | 8 | . | . | . | . | . | . | .
CC(CCc1ccccc1)NC(=O)CC(C)c1ccccc1 (stereo not drawn) | . | . | . | . | . | . | / | /
CCOC(=O)c1cc(-c2ccccc2)nc2c1c(C)nn2-c1ccccn1 | 8.59 | . | . | . | . | . | . | .
CCCN(CC(=O)Nc1ccccc1Br)CC(=O)Nc1ccc(F)c(F)c1F | . | . | . | . | . | . | 17.6 | .
Cc1cc(C)n(-c2ccc(C(=O)NCC(c3ccco3)N3CCCC3)cc2)n1 (stereo not drawn) | / | / | / | / | . | / | / | /
